PPARg SRC2 recr: PPARgamma-driven SRC-2 recruitment agonism. activation, % at 8 µM. actives 0.34% (n = 200,000). PPARgamma LBD-SRC-2 recruitment, biochemical; in the data active means activation above about 22%
Target sequence (P37231 whole entry, looked up, the tested form may be a part): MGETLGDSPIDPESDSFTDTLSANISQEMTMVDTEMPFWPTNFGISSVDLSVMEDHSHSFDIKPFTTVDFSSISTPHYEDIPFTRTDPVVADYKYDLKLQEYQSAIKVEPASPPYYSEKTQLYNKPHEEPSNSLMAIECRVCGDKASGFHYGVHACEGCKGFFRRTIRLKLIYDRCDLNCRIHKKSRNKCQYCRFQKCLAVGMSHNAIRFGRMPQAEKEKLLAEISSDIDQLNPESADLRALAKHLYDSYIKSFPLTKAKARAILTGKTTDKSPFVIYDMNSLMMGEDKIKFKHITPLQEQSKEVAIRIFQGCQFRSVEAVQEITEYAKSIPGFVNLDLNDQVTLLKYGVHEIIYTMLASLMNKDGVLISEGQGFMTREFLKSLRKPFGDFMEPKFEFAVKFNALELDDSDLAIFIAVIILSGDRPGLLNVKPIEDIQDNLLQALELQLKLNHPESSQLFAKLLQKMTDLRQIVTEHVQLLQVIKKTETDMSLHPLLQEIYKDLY
SRC1 TRFRET art: flags TR-FRET format artefacts in PPARgamma SRC-1 recruitment agonist screen. actives 0.34% (n = 99,000). AID 1051. TR-FRET ratio at 8 µM. TR-FRET detection artefact counter-screen, emission ratio; hits give high values; in the data active means TR-FRET ratio above about 2300
PPARg SRC-3 ag: agonists of human PPARgamma SRC-3 coactivator recruitment; actives 0.26% (n = 200,000); activation, % at 8 µM; P37231; biochemical PPARgamma/SRC-3 coactivator recruitment assay; in the data active means activation above about 23%
SRC3 TRFRET art: TR-FRET artefact, counter-screen to PPARgamma/SRC-3 agonist assay; TR-FRET ratio at 8 µM; actives 0.39% (n = 99,000); PPARgamma/SRC-3 format; hits give high values; AID 1048
SRC2 TRFRET art: counter-screen for PPARgamma SRC-2 recruitment agonists: TR-FRET artefact | TR-FRET ratio at 8 µM | hits give high values | actives 0.4% (n = 200,000) | AID 1049
PPARg SRC1 recr: promotes SRC-1 coactivator recruitment by human PPARgamma. P37231. PPARgamma-SRC-1 coactivator recruitment biochemical assay. activation, % at 8 µM. actives 0.41% (n = 200,000). AID 631; in the data active means activation above about 19%
Large screens that a line does not name were inactive. The list is not random: actives were taken first. Their share in the collection is about 0.9%. Unless noted, no stated cut-off is given here; in the data, active means TR-FRET ratio above about 2000; inactive means the rest.

Clc1cccc(N/N=C(\Cc2nc3ccccc3[nH]2)c2ccccc2)c1	none
N#Cc1c(-c2ccco2)nc(SCC(=O)Nc2cccc(Cl)c2)[nH]c1=O	SRC2 TRFRET art 2164 (no result: SRC1 TRFRET art, SRC3 TRFRET art)
COc1ccc(N2CCN(Cc3nc(N)nc(Nc4ccccc4OC)n3)CC2)cc1	none (no result: SRC1 TRFRET art, SRC3 TRFRET art)
COc1c(C(=O)Nc2ccc(Cc3ccncc3)cc2)ccc2ccccc12	none
Nc1nc(-c2ccc(Cl)cc2)nnc1-c1ccc(Br)cc1	SRC3 TRFRET art 3281
Cc1ccc([N+](=O)[O-])cc1N	none
CN(CC(=O)Nc1ccc(Cl)cc1)CC(=O)Nc1cc(Cl)ccc1C#N	none
COc1ccccc1-c1cc(-c2ccccc2)nc(SC(C(N)=O)c2ccccc2)c1C#N (configuration not stated)	SRC2 TRFRET art 3201 (no result: SRC1 TRFRET art, SRC3 TRFRET art)
CC(C)(C)c1cc(C(=S)N2CCN(CCO)CC2)cc(C(C)(C)C)c1O	PPARg SRC-3 ag 28.1 (no result: SRC1 TRFRET art, SRC3 TRFRET art)
COc1ccc(OC)c(-c2csc(NC(=O)c3ccc(OCC4CCCO4)cc3)n2)c1 (configuration not stated)	SRC3 TRFRET art 2496
CCOC(=O)C1C(=O)C=C(c2ccc(C)cc2)CC1c1ccccc1 (configuration not stated)	SRC2 TRFRET art 2001
CNC(=S)N1N=C(c2ccccc2)CC1c1ccc(OC)c(OC)c1 (configuration not stated)	SRC1 TRFRET art 2320
C=CCN(C(=O)CNC(=O)c1cccs1)C(C(=O)NC1CCCCC1)c1cccnc1 (configuration not stated)	none
Cn1c(C(=O)N2CCOCC2)cnc1Sc1ncc(C(F)(F)F)cc1Cl	PPARg SRC2 recr 22 (no result: SRC1 TRFRET art, SRC3 TRFRET art)
COc1cc(OC)cc(C(=O)N[C@H](C(=O)Nc2cc(C)cc(C)c2)C(C)C)c1	none
COc1ccc(C(=O)CSc2nnc(-c3ccc(S(=O)(=O)N4CCOCC4)cc3)o2)cc1	PPARg SRC1 recr 25 (no result: SRC1 TRFRET art, SRC3 TRFRET art)
C=CCn1c(NCc2cc(C)ccc2O)nc2ccccc21	none (no result: SRC1 TRFRET art, SRC3 TRFRET art)
CCOC(=O)Cn1c(=NC(=O)c2sc3ccccc3c2Cl)sc2cc(S(N)(=O)=O)ccc21	PPARg SRC-3 ag active, SRC3 TRFRET art 5980
CN(NS(=O)(=O)c1ccc(Cl)cc1)c1nc(C(F)(F)F)nc2ccccc12	none
COc1ccc(Nc2nc(-c3ccccc3)c(C(=O)Nc3cccnc3)s2)cc1	SRC1 TRFRET art 2466, SRC3 TRFRET art 2178
Cc1cc(C)nc(NC(=O)c2cc(-c3ccc(C)s3)nc3ccccc23)c1	SRC3 TRFRET art 2323
CNC(=S)N1N=C(c2ccc(C)cc2)CC1c1ccc(OC)c(OC)c1 (configuration not stated)	none
COc1ccc(CCN(Cc2nc3ccccc3c(=O)[nH]2)C(=O)c2ccco2)cc1OC	PPARg SRC1 recr 20 (no result: SRC1 TRFRET art, SRC3 TRFRET art)
c1csc(-c2cnc3ccccc3n2)c1	none
Cn1cnnc1SCC(=O)NN(c1ccccc1)c1ccccc1	none
O=[N+]([O-])c1cc(-n2cccc2)ccc1N1CCOCC1	none
Cc1nnc2sc(-c3ccc(NC(=O)c4ccc(-c5ccc(Cl)cc5Cl)o4)cc3)nn12	PPARg SRC1 recr 18.7 (no result: SRC1 TRFRET art, SRC3 TRFRET art)
Nc1ccc2c(c1)Cc1cc([N+](=O)[O-])ccc1-2	SRC2 TRFRET art 2054
CCc1cc2c(=O)n(CCC(C)C)c(=S)[nH]c2s1	SRC2 TRFRET art 1976
COc1ccc([N+](=O)[O-])cc1NC(=S)NC(NC(=O)C(c1ccccc1)c1ccccc1)C(Cl)(Cl)Cl (configuration not stated)	SRC2 TRFRET art 2107 (no result: SRC1 TRFRET art, SRC3 TRFRET art)
Cc1cc2nc(-c3ccc(SCC(=O)Nc4ccc5c(c4)OCCO5)nc3)[nH]c2cc1C	SRC2 TRFRET art 2267 (no result: SRC1 TRFRET art, SRC3 TRFRET art)
CC(C)(C)C1CCc2c(sc(NC(=O)c3cccs3)c2C(N)=O)C1 (configuration not stated)	PPARg SRC2 recr 24 (no result: SRC1 TRFRET art, SRC3 TRFRET art)
Cc1ccc(NC(=O)CSc2ncnc3ccccc23)cc1S(=O)(=O)N1CCCCC1	SRC3 TRFRET art 2119
N#Cc1c(N)nc2c3c(sc(=N)c2c1N)NC(=O)CC3c1c(F)cccc1Cl (configuration not stated)	none (no result: SRC1 TRFRET art, SRC3 TRFRET art)
N#CC1=C(N)SC(N)=C(C#N)C1c1ccoc1	PPARg SRC2 recr 31, PPARg SRC-3 ag 28, SRC2 TRFRET art 2095, PPARg SRC1 recr 21 (no result: SRC1 TRFRET art, SRC3 TRFRET art)
CCS(=O)(=O)N1CCN(C2CCC(c3ccccc3)CC2)CC1 (configuration not stated)	PPARg SRC1 recr 20 (no result: SRC1 TRFRET art, SRC3 TRFRET art)
Cc1c(C(=O)N2CCc3ccccc3C2)oc2ccc(S(=O)(=O)N3CC(C)CC(C)C3)cc12 (configuration not stated)	none
O=C(Nc1ccccc1-c1nc2ccccc2s1)c1cccnc1	SRC2 TRFRET art 4568
COc1ccc(C2=NN(C(=S)Nc3ccccc3)C(c3ccccc3)C2)cc1 (configuration not stated)	none
Cc1cc(/C=C2/NC(=O)N(Cc3ccccc3F)C2=O)c(C)n1C	PPARg SRC2 recr 23
Cc1ccc(/C=N/NC(=O)c2ccoc2C)s1	none
COc1ccccc1OCCCCN1CCN(C(c2ccccc2)c2ccccc2)CC1	none
O=C(Nc1nccc(-c2cccs2)n1)c1cccs1	none (no result: SRC1 TRFRET art, SRC3 TRFRET art)
Cc1nnc(NC(=O)c2cccc(S(=O)(=O)N3CCc4ccccc43)c2)s1	none (no result: SRC1 TRFRET art, SRC3 TRFRET art)
CC(C)CCNC(=O)NC(=O)COC(=O)/C=C/c1cccc([N+](=O)[O-])c1	none
COC(=O)Cn1c(=NC(=O)c2sc3ccccc3c2Cl)sc2cc(S(N)(=O)=O)ccc21	SRC3 TRFRET art 2165, SRC2 TRFRET art 1991
N#Cc1c(NC(=O)c2ccccc2Cl)n(Cc2ccccc2)c2nc3ccccc3nc12	PPARg SRC-3 ag 62.1, PPARg SRC1 recr 20.6
COc1cccc(C(=O)Nc2nc(-c3ccc(S(=O)(=O)N4CCOCC4)cc3)cs2)c1	SRC2 TRFRET art 2385 (no result: SRC1 TRFRET art, SRC3 TRFRET art)
CCOc1c(Br)cc(C2NS(=O)(=O)N=C3CCCCCN32)cc1OC (configuration not stated)	none (no result: SRC1 TRFRET art, SRC3 TRFRET art)
CC(C)CN1CCC(CN(C)Cc2nc(-c3cnccn3)no2)CC1	none
O=C(Nc1nc(-c2nc3ccccc3s2)cs1)c1ccc(S(=O)(=O)N2CCOCC2)cc1	none (no result: SRC1 TRFRET art, SRC3 TRFRET art)
Cc1cc(C)c(S(=O)(=O)Nc2ccc3[nH]c(=O)[nH]c3c2)c(C)c1	PPARg SRC1 recr 22.3
CC[n+]1ccccc1/C=C/c1ccc(N(C)C)cc1	none
COc1ccc(-c2cc(-c3ccccc3)c(C#N)c(SCC(=O)Nc3ncc(C)s3)n2)cc1	SRC3 TRFRET art 2402
C#CCn1c(=NC(=O)c2cc(Cl)sc2Cl)sc2cc(S(N)(=O)=O)ccc21	SRC3 TRFRET art 2182, SRC2 TRFRET art 2016
CC1(C)CC(=O)C(C=Nc2ccccc2C(=O)O)=C(O)C1	SRC2 TRFRET art 1972 (no result: SRC1 TRFRET art, SRC3 TRFRET art)
O=C(CSc1nc2cc(Cl)ccc2c(=O)n1Cc1ccco1)Nc1ccc(S(=O)(=O)N2CCOCC2)cc1	SRC3 TRFRET art 2505, SRC2 TRFRET art 2029
CC1CC(OCC(O)C[N+]2(C)CCOCC2)CC(C)(C)C1 (configuration not stated)	none
CCCOC(=O)c1ccc(NC(=O)c2nc3nc(C)cc(C)n3n2)cc1	none
CN(C)N=C1c2cc(S(=O)(=O)N3CCOCC3)ccc2-c2ccc(S(=O)(=O)N3CCOCC3)cc21	none
Cc1sc(NC(=O)Cc2ccc3c(c2)OCO3)nc1-c1ccc2c(c1)CCN2C(=O)c1cccc(F)c1	none
Fc1ccc(C2CC(c3cccs3)=NN2C(=S)Nc2ccccc2)cc1 (configuration not stated)	SRC1 TRFRET art 2336
Cc1ccc2nc(SCC(=O)NCc3cccs3)c(C#N)cc2c1	PPARg SRC1 recr 42 (no result: SRC1 TRFRET art, SRC3 TRFRET art)
Cc1ccc(NC(=S)NNC(=O)c2ccc(N3CCOCC3)c([N+](=O)[O-])c2)cc1C	none
CN(C)c1nnnn1-c1cccc(Oc2ncc(C(F)(F)F)cc2Cl)c1	none
Clc1ccc(Nc2ncn[nH]2)c(Cl)c1	none
